{"source": "PubChem BioAssay (Tox21)", "note": "Records with an inconclusive call do not appear. Unmarked numbers belong to inactive results. The call rests on the fitted dose curve; in most records, active means well fitted activation curve with a large enough effect in the repeat runs; inconclusive means weak or mixed curves; inactive means flat fitted curve, though single readings scatter. On the % scale 0 is the no-effect control and ±100 the full control effect."}
{"assay": "A CellTox Green Cytotoxicity Assay to monitor cytotoxicity in HepG2 cells - 16 hour (AID 1224876); further: nearly all actives have a fitted effect of over 45% in size", "conditions": "CellTox Green fluorescence; series mostly up to 76.8 µM; cytotoxicity increase: at the top concentration", "text": "National Center for Advancing Translational Sciences [NCATS]\nNIH Chemical Genomics Center [NCGC]\nU.S. Environmental Protection Agency [EPA]\nNational Institutes of Environmental Health Sciences [NIEHS]\nNational Toxicology Program [NTP]\nCell-based models are critical for drug discovery. Determining the natural cytotoxic effects resulting from test compounds is an essential research activity. A CellTox Green Cytotoxicity Assay to monitor cytotoxicity in real time of continues cell culture during 40 hours of the compound treatment was used to screen Tox21 10K library compounds in HepG2 cells. CellTox Green Cytotoxicity Assay is a nonlytic, homogeneous, biofluorescent method to measure cytotoxicity in cell culture after experimental manipulation. The assay system uses a proprietary asymmetric cyanine dye that is excluded from viable cells but preferentially stains the dead cell's DNA. […] Viable cells produce no appreciable increases in fluorescence. Therefore, the fluorescence signal produced by the binding interaction with dead cell DNA is proportional to cytotoxicity.\nThe mixture of HepG2 cell suspension and reagents were dispensed at 600cells/6 ul/well in 1536-well tissue culture treated black solid bottom plates using a Multidrop dispenser. After the assay plates were incubated at a 37 C/5% CO2 incubator for 5 hours, 23 nL of compounds dissolved in DMSO, positive and negative controls was transferred to the assay plate by a pintool work station. The plates were incubated at 37 C for 40 hours. The fluorescence intensity were measured at 0h, 8h, 16h, 24h, 32h and 40h time points using ViewLux plate reader during compound treatment."}
{"compound": "CC(=O)c1ccc(O)c(C(N)=O)c1", "cytotoxicity increase": "-2.46% [at 35.3 µM]"}
{"compound": "CCCCCCCCS(=O)(=O)O", "cytotoxicity increase": "12%"}
{"compound": "COc1ccccc1N1CCN(CC(O)COc2cc(OC)c(OC)c(OC)c2)CC1", "note": "(stereo not given)", "cytotoxicity increase": "-3.22% [at 35.3 µM]"}
{"compound": "CCCC(=O)CC", "cytotoxicity increase": "-0.0844%"}
{"compound": "Cc1cc(N)no1", "cytotoxicity increase": "-0.977%"}
{"compound": "NNC(=O)OCc1ccccc1", "cytotoxicity increase": "-2.98%"}
{"compound": "CC(O)C(CO)C(C)O", "note": "(stereo not given)", "cytotoxicity increase": "-5.51%"}
{"compound": "N#CC1(N)CCCCC1", "cytotoxicity increase": "1.36%"}
{"compound": "C[n+]1ccccc1/C=N/O", "cytotoxicity increase": "2.81% [at 35.3 µM]"}
{"compound": "C=COCCCCO", "cytotoxicity increase": "-15.9%"}
{"compound": "CN1CCN(C(=O)C2CCCCC2)CC1", "cytotoxicity increase": "-33.7% [at 35.3 µM]"}
{"compound": "COc1ccc(Cl)cc1C", "cytotoxicity increase": "-0.226%"}
{"compound": "CN1C(CCl)Nc2cc(Cl)c(S(N)(=O)=O)cc2S1(=O)=O", "note": "(stereo not given)", "cytotoxicity increase": "-5.09% [at 35.3 µM]"}
{"compound": "CCCC[O][Al]([O]CCCC)[O]CCCC", "cytotoxicity increase": "2.93%"}
{"compound": "C[C@@H]1CCC[C@H](C)N1CCCC(O)(c1ccccc1)c1ccccn1", "note": "(stereo not given in full)", "cytotoxicity increase": "-12.1% [at 35.3 µM]"}
{"compound": "CC(C)(C)C(=O)CC(=O)C(C)(C)C", "cytotoxicity increase": "-15.2%"}
{"compound": "NCC1CCC(C(=O)Oc2ccc(CCC(=O)O)cc2)CC1", "note": "(stereo not given)", "cytotoxicity increase": "-17.6% [at 35.3 µM]"}
{"compound": "CCOC(=O)COc1ccc2c(C)c(CCN(CC)CC)c(=O)oc2c1Cl", "cytotoxicity increase": "-14.2% [at 35.3 µM]"}
{"compound": "C=CCN(CC=C)CC=C", "cytotoxicity increase": "-11%"}
{"compound": "O=Cc1ccc(C(=O)O)cc1", "cytotoxicity increase": "-5.15%"}
{"compound": "CCO/C=C1\\N=C(c2ccccc2)OC1=O", "cytotoxicity increase": "6.96%"}
{"compound": "CCCCN(CCCC)CCCCCCN(CCCC)CCCC", "cytotoxicity increase": "-4.73%"}
{"compound": "CC(C)(C)OC(=O)c1ccccc1C(=O)O", "cytotoxicity increase": "11.5%"}
{"compound": "CCOC(=O)c1ccc(N(C)C)cc1", "cytotoxicity increase": "-5.72%"}
{"compound": "CO/N=C(\\C(=O)O)c1csc(NC(=O)CCl)n1", "cytotoxicity increase": "2.63% [at 35.3 µM]"}
{"compound": "CCOCCOCCOC(C)=O", "cytotoxicity increase": "3.48%"}
{"compound": "O=C(O)CCCCCCCCCC(=O)O", "cytotoxicity increase": "-13.8%"}
{"compound": "C=CCn1cc[n+](C)c1", "cytotoxicity increase": "1.84%"}
{"compound": "O=C(O)Cc1c(Cl)ccc(Cl)c1Cl", "cytotoxicity increase": "2.8%"}
{"compound": "N#Cc1ccccc1C#N", "cytotoxicity increase": "-6.24%"}
{"compound": "CC1=C(O)C(=O)CO1", "cytotoxicity increase": "0.78%"}
{"compound": "CCCC(=O)OC", "cytotoxicity increase": "-4.06%"}
{"compound": "CCCCCCCCCCCCCCBr", "cytotoxicity increase": "-8.38%"}
{"compound": "O=C(O)P(=O)(O)O", "cytotoxicity increase": "-15.1% [at 35.3 µM]"}
{"compound": "CCN1CCN(C(=O)N[C@@H](C(=O)N[C@@H]2C(=O)N3[C@@H]2SC(C)(C)[C@H]3C(=O)O)c2ccccc2)C(=O)C1=O", "cytotoxicity increase": "-19.1% [at 35.3 µM]"}
{"compound": "CN(C)CCc1c[nH]c2ccc(C[C@H]3COC(=O)N3)cc12", "cytotoxicity increase": "-3.42% [at 35.3 µM]"}
{"compound": "c1cc2ccc3ccc4ccc5cccc6c(c1)c2c3c4c56", "cytotoxicity increase": "-15.3% [at 2.72 µM]"}
{"compound": "CCCOc1ccc(C(=O)OCCN(CC)CC)cc1N", "cytotoxicity increase": "-9.06% [at 35.3 µM]"}
{"compound": "CCCCC(CC)CCC(CC(C)C)OS(=O)(=O)O", "note": "(stereo not given)", "cytotoxicity increase": "-9.4%"}
{"compound": "O=S(=O)(O)c1ccc(Cl)cc1", "cytotoxicity increase": "-6.42%"}
